Test systems include NCI-H23 lung; NCI-H226 lung; NCI-H322M lung; HOP-62 NSCLC; NCI-H522 lung; A549/ATCC NSCLC; 786-0 renal; COLO 205 colon; DU-145 prostate; K-562 leukemia; MALME-3M melanoma; MDA-MB-231 breast; RXF 393 renal; SF-268 CNS; SF-539 CNS; UACC-257 melanoma; M14 melanoma; NCI-H460 lung; HOP-92 NSCLC; SF-295 CNS.
What all share (test): NCI-60 one-dose screen, 48 h (100 = growth as untreated, 0 = no growth, -100 = all killed)
Conditions in all cases: 10 µM unless noted

The panel holds about 83,000 compounds, 20% with a hit somewhere; the sample as a whole holds those more often.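 96-well plates, one dose, 48 hours. Percent growth reported; active if below 10.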 Values without a mark were called inactive. Activity calls are given as the source filed them.

As for `COc1ccc(C2C=C(c3ccc(N)cc3)N=C3SC=CN32)cc1OC` (stereo not drawn), the growth with NCI-H23 lung was 101%; in the test on NCI-H226 lung, 107%; in the test on NCI-H322M lung, 102%; in the test with HOP-62 NSCLC, 108%; in the test on NCI-H522 lung, 101%; in the test on A549/ATCC NSCLC it was 99.7%. The growth in the test with 786-0 renal was 104%; with COLO 205 colon, 114%; with DU-145 prostate, 107%; in the test on K-562 leukemia, 97.5%; in the test with MALME-3M melanoma, 92.8%; in the test on MDA-MB-231 breast, 123%. For the same compound, the growth in the test on RXF 393 renal was 110%; with SF-268 CNS it was 104%; in the test on SF-539 CNS, 99.9%; in the test with UACC-257 melanoma, 103%; in the test on M14 melanoma, 106%.

In the case of `COc1ccc(/C=C2/C(=O)NC(SCC(=O)N3CCN(c4cc5c(cc4F)c(=O)c(C(=O)O)cn5C4CC4)CC3)=NC2N)cc1OC` (stereo not drawn), the growth in the test with NCI-H23 lung is 102%; in the test with NCI-H226 lung, 98.5%; with HOP-62 NSCLC, 110%; in the test on NCI-H460 lung it was 107%; in the test with HOP-92 NSCLC, 101%; in the test with NCI-H522 lung, 99%. Besides, the growth with A549/ATCC NSCLC is 107%; with 786-0 renal, 102%; with COLO 205 colon, 113%; in the test with DU-145 prostate it was 104%; in the test on K-562 leukemia it was 107%; with MALME-3M melanoma it was 108%. Also, the growth in the test with MDA-MB-231 breast is 106%; with RXF 393 renal, 109%; with SF-268 CNS, 96.8%; with SF-295 CNS, 93.9%; with SF-539 CNS, 101%; in the test on UACC-257 melanoma, 108%. Also, the growth with M14 melanoma is 106%.

As for `Cc1ccc2[nH]c(=O)c3c(c2c1)Oc1ncn2nc(-c4ccco4)nc2c1C3c1ccc(Cl)cc1` (stereo not drawn), the growth was 93.3% with NCI-H23 lung; 92.4% with NCI-H226 lung; 92.1% in the test on HOP-62 NSCLC; 99.9% in the test with NCI-H460 lung; 78.5% in the test on HOP-92 NSCLC; 89.5% in the test with NCI-H522 lung. Moreover, the growth is 96.7% in the test on A549/ATCC NSCLC; 109% with COLO 205 colon; 98.5% with DU-145 prostate; 93.2% in the test with K-562 leukemia; 96.3% in the test on MALME-3M melanoma; 89.4% in the test with MDA-MB-231 breast. Besides, the growth in the test on RXF 393 renal was 93.2%; in the test on SF-268 CNS, 91.8%; with SF-295 CNS, 95.9%; with SF-539 CNS, 89.8%; in the test on UACC-257 melanoma it was 95.5%; in the test on M14 melanoma, 100%.

Regarding `Fc1ccccc1-c1nc(-c2nc3cc(Cl)c(Cl)cc3[nH]2)c2ccccn12`, the growth in the test with NCI-H23 lung is 69.2%; with NCI-H226 lung, 78.5%; with HOP-62 NSCLC, 68.8%; in the test with NCI-H460 lung, 57.3%; with HOP-92 NSCLC, 49.6%; in the test on NCI-H522 lung, 72.5%. For the same compound, the growth was 72.2% in the test on A549/ATCC NSCLC; 86.4% in the test with 786-0 renal; 89.6% in the test with COLO 205 colon; 51.5% with DU-145 prostate; 73.1% in the test with K-562 leukemia; 34.5% in the test on MALME-3M melanoma. Moreover, the growth in the test with MDA-MB-231 breast was 91.4%; in the test on RXF 393 renal, 69.2%; in the test on SF-268 CNS it was 77.4%; with UACC-257 melanoma it was 82.2%; in the test with M14 melanoma, 71%.

Turning to `COc1cc(C2CC(c3ccc4c(c3)OCO4)=NN2C(C)=O)cc(OC)c1OC` (stereo not drawn), the growth in the test with NCI-H23 lung was 44.3%; in the test on NCI-H226 lung, 52.4%; in the test on HOP-62 NSCLC it was 35.5%; in the test on HOP-92 NSCLC it was 74.6%; with NCI-H522 lung, -29.8% (active); with A549/ATCC NSCLC it was 36%. For the same compound, the growth was 42.1% in the test with 786-0 renal; -12.8% (active) in the test with COLO 205 colon; 13.7% with DU-145 prostate; 18.2% with K-562 leukemia; 23.3% in the test on MALME-3M melanoma; 61.3% with MDA-MB-231 breast. Besides, the growth with RXF 393 renal was 7.22% (active); in the test on SF-268 CNS, 52.7%; in the test on SF-295 CNS, -7.31% (active); with UACC-257 melanoma it was 66.5%; with M14 melanoma, 29.3%.

Turning to `CCOC(=O)c1ccc(NC(=O)N2CC(C)OC(C)C2)cc1` (stereo not drawn), the growth in the test on NCI-H23 lung was 92%; in the test with NCI-H226 lung, 98.1%; with NCI-H322M lung, 111%; with HOP-62 NSCLC, 91.7%; with NCI-H522 lung, 94.6%; in the test with A549/ATCC NSCLC, 106%. Further, the growth in the test on 786-0 renal is 98.6%; in the test with COLO 205 colon, 116%; in the test on DU-145 prostate, 111%; in the test with K-562 leukemia, 89.9%; in the test with MALME-3M melanoma, 101%; with MDA-MB-231 breast it was 96.5%. The growth in the test on RXF 393 renal is 98.6%; with SF-268 CNS, 106%; in the test with SF-295 CNS, 98.5%; in the test on SF-539 CNS, 95.8%; in the test with UACC-257 melanoma it was 106%; in the test on M14 melanoma it was 107%.

`CN1CCN(Cc2ccc(NC(=O)c3cncc(C#Cc4cnc(N)c5cnccc45)c3)cc2C(F)(F)F)CC1`: the growth with NCI-H23 lung is 4.51% (active); with NCI-H226 lung, -28.4% (active); in the test with HOP-62 NSCLC, -23.7% (active); in the test on NCI-H460 lung, -9.5% (active); with HOP-92 NSCLC, -58.6% (active); in the test with NCI-H522 lung it was 10.8%. In addition, the growth is 20% in the test with A549/ATCC NSCLC; 23.1% in the test with 786-0 renal; -20.2% (active) in the test with COLO 205 colon; 10% with DU-145 prostate; 1.52% (active) in the test on K-562 leukemia; -75.6% (active) in the test on MALME-3M melanoma. The growth in the test on MDA-MB-231 breast was -61.2% (active); in the test on RXF 393 renal, -48.3% (active); with SF-268 CNS it was 16.5%; with SF-295 CNS, 8.91% (active); in the test with SF-539 CNS, -73.8% (active); in the test with UACC-257 melanoma, -1.75% (active). Further, the growth in the test with M14 melanoma is -41.6% (active).

For `Clc1ccc(-c2nc3ccccc3s2)cc1Cl`, the growth in the test with NCI-H23 lung was 94.2%; in the test on NCI-H226 lung it was 87.2%; in the test with HOP-62 NSCLC, 104%; in the test on HOP-92 NSCLC, 84.1%; in the test with NCI-H522 lung, 82.7%; in the test on A549/ATCC NSCLC, 97.7%. The growth in the test with 786-0 renal was 103%; in the test on COLO 205 colon, 111%; with DU-145 prostate, 112%; with MALME-3M melanoma, 114%; in the test with MDA-MB-231 breast it was 68%; with RXF 393 renal it was 109%. In addition, the growth in the test on SF-268 CNS is 99.2%; with SF-295 CNS, 108%; with SF-539 CNS it was 104%; in the test on UACC-257 melanoma, 114%; in the test with M14 melanoma, 104%.

As to `O=C1C(Cl)=C(Nc2ccccn2)C(=O)c2ccccc21`, the growth in the test on NCI-H226 lung was 94.1%; in the test on NCI-H322M lung, 115%; with HOP-62 NSCLC it was 46.9%; in the test on NCI-H460 lung, 62.6%; in the test on HOP-92 NSCLC, 102%; with A549/ATCC NSCLC, 104%. For the same compound, the growth was 111% in the test with 786-0 renal; 97.6% in the test with COLO 205 colon; -10.9% (active) with DU-145 prostate; 29.6% in the test with K-562 leukemia; -16.4% (active) in the test with MALME-3M melanoma; 62.1% in the test on MDA-MB-231 breast. In addition, the growth with RXF 393 renal is 95.3%; in the test on SF-268 CNS, 58.8%; in the test on SF-295 CNS, 82.9%; in the test with SF-539 CNS it was 25.4%; with UACC-257 melanoma it was -10% (active); in the test on M14 melanoma, 89.5%.

Consider `CC(=O)Nc1scc[n+]1Cc1ccccc1`, for which the growth in the test with NCI-H226 lung was 106%; with NCI-H322M lung, 131%; in the test with HOP-62 NSCLC, 105%; in the test on NCI-H460 lung, 112%; in the test with HOP-92 NSCLC, 99.2%; with NCI-H522 lung, 103%. Besides, the growth is 104% in the test with A549/ATCC NSCLC; 102% with 786-0 renal; 111% in the test on COLO 205 colon; 118% in the test with DU-145 prostate; 99.1% in the test on K-562 leukemia; 130% with MALME-3M melanoma. Moreover, the growth was 115% in the test with MDA-MB-231 breast; 98.3% in the test with RXF 393 renal; 110% in the test on SF-268 CNS; 105% in the test with SF-295 CNS; 104% with SF-539 CNS; 107% with UACC-257 melanoma. Besides, the growth in the test on M14 melanoma was 98.5%.

For `CCCCCCCCCCCCNC(=O)[C@H]1CSC(c2cc3ccccc3s2)N1` (stereo partly drawn), the growth with NCI-H226 lung was 22.8%; in the test with NCI-H322M lung, 16.6%; with HOP-62 NSCLC, -96.3% (active); with NCI-H460 lung it was -54.8% (active); with HOP-92 NSCLC, 62.5%; in the test with NCI-H522 lung it was 16%. Besides, the growth in the test with A549/ATCC NSCLC was 63.8%; in the test with 786-0 renal, 11.7%; with COLO 205 colon it was 95.6%; in the test on DU-145 prostate, -57.1% (active); in the test on K-562 leukemia, -55.8% (active); in the test with MALME-3M melanoma it was 15.4%. Moreover, the growth was -86.9% (active) with MDA-MB-231 breast; -78.5% (active) in the test on RXF 393 renal; -74% (active) in the test on SF-268 CNS; 18.9% with SF-295 CNS; -68.1% (active) in the test on SF-539 CNS; 17.6% in the test on UACC-257 melanoma. In the test on M14 melanoma, the growth is -89% (active).

Source of the values: PubChem BioAssay (NCI).
